The source of these data is paper PMC7862700, “An all-to-all approach to the identification of sequence-specific readers for epigenetic DNA modifications on cytosine”.

Assay in all cases: DAPPL (digital affinity profiling via proximity ligation, sequencing); 10 mM Tris-HCl pH 7.5, 50 mM NaCl, 1 mM DTT, 4% glycerol, room temperature, 30 min; GST-TFs on glutathione beads, 16-mer random dsDNA library, 0.1% formaldehyde crosslink after washing; high values mean tight binding
The target in one assay is T1, FEV (Homo sapiens, UniProt Q99581 1-238).
T1 sequence: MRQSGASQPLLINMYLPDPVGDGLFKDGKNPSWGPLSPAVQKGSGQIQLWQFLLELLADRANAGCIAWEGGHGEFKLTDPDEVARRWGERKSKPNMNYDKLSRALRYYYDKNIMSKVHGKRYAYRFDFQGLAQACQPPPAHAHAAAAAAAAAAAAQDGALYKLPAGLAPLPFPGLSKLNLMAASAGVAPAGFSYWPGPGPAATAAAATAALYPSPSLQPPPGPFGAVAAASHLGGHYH
Particulars: protein: recombinant; tags: N-terminal GST; dsDNA, one strand shown. Summed up:
(§1)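 Binding signal is each hexamer's read frequency for a factor divided by its frequency in the tag-only sample. The factors were GST-fused human transcription factors from yeast, captured on glutathione beads, DNA-barcoded and pooled with that sample. Pools were incubated with 200 nmole of a random double-stranded 16-mer DNA library in Tris/NaCl/DTT/glycerol buffer at room temperature for 30 min, then washed, crosslinked with 0.1% formaldehyde, proximity-ligated with BsaI/T4 ligase (1 h, 37 °C), PCR-amplified and sequenced on an Illumina NextSeq500.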

Another assay concerns the target ETV5 (Homo sapiens, UniProt P41161 1-510). Particulars: protein: recombinant; tags: N-terminal GST; dsDNA, one strand shown. In outline:
as §1

A further assay addresses HSF1 (Homo sapiens, UniProt Q00613 1-529). The following applies: protein: recombinant; tags: N-terminal GST; chain copies: 3; dsDNA, one strand shown. Summed up:
as §1

In a further assay the target is T2, SPIC (Homo sapiens, UniProt Q8N5J4 1-248).
T2 sequence: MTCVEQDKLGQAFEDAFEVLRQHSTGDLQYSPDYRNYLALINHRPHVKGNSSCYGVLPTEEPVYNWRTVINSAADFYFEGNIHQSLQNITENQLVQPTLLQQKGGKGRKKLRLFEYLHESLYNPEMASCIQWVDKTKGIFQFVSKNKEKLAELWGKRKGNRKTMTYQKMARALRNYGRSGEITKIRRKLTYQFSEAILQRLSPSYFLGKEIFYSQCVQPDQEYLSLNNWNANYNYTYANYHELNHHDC
The following applies: protein: recombinant; tags: N-terminal GST; dsDNA, one strand shown. In outline:
as §1

For a further assay, the target named is ELF4 (Homo sapiens, UniProt Q99607 1-663). Particulars: protein: recombinant; tags: N-terminal GST; dsDNA, one strand shown. In outline:
as §1

The target in another assay is T3, ELK4 (Homo sapiens, UniProt P28324-2 1-405).
T3 sequence: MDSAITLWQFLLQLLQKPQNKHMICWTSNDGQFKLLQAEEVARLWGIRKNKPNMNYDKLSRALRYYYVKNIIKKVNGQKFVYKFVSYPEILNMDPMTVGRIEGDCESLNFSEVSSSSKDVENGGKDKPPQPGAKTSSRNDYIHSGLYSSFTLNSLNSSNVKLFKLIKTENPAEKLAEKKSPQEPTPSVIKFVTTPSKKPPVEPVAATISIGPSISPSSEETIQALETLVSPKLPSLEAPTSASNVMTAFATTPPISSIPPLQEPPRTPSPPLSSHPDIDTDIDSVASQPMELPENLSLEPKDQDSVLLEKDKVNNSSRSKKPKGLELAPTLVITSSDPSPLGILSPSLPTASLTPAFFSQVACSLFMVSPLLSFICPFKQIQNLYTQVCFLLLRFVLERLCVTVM
Particulars: protein: recombinant; tags: N-terminal GST; dsDNA, one strand shown. In outline:
as §1

The target in a further assay is T4, ETV2 (Homo sapiens, UniProt O00321 1-342).
T4 sequence: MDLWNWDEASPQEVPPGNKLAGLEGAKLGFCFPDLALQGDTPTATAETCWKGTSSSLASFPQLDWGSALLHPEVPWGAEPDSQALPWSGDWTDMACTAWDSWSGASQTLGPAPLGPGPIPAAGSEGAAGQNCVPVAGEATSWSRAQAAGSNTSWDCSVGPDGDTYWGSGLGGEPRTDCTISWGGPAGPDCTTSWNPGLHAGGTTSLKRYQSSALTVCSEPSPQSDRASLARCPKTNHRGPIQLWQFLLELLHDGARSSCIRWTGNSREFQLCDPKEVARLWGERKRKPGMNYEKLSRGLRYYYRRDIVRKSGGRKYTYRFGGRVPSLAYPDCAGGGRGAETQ
The following applies: protein: recombinant; tags: N-terminal GST; dsDNA, one strand shown. In outline: as §1

A further assay deals with T5, ELF3 (Homo sapiens, UniProt P78545 1-371).
T5 sequence: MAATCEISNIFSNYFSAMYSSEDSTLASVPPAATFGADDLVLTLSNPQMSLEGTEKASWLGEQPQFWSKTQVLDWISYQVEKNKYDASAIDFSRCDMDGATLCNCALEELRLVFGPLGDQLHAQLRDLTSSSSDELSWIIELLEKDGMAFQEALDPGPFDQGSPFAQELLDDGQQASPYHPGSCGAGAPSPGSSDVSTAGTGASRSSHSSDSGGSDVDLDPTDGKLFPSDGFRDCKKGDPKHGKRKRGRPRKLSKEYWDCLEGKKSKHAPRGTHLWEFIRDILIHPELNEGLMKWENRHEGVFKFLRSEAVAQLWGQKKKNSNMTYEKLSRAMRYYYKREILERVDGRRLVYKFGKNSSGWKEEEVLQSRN
The following applies: protein: recombinant; tags: N-terminal GST; dsDNA, one strand shown. In outline: as §1

A further assay concerns the target CRX (Homo sapiens, UniProt O43186 1-299). Particulars: protein: recombinant; tags: N-terminal GST; dsDNA, one strand shown. Summed up:
as §1

In another assay the target is ETV1 (Homo sapiens, UniProt P50549 1-477). Particulars: protein: recombinant; tags: N-terminal GST; dsDNA, one strand shown. In outline: as §1
A further assay concerns the target T6, ERF (Homo sapiens, UniProt P50548 1-548).
T6 sequence: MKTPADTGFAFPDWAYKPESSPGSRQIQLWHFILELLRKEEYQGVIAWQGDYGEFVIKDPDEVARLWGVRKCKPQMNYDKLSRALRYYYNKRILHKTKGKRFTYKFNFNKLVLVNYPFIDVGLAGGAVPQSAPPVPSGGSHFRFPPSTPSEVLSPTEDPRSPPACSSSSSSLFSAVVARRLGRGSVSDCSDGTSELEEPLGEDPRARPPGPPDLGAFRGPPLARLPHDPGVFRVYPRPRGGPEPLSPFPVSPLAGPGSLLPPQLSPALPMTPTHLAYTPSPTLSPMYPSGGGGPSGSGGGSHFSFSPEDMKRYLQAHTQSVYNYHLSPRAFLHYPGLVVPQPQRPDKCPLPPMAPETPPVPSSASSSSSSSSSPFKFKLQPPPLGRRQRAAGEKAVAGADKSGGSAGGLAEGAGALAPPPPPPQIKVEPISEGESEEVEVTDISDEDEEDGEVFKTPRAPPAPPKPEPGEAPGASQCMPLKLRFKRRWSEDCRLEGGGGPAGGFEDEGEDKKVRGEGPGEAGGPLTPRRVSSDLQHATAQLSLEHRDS
The following applies: protein: recombinant; tags: N-terminal GST; dsDNA, one strand shown. Summed up: as §1

In a further assay the target is T7, ETV3L (Homo sapiens, UniProt Q6ZN32 1-361).
T7 sequence: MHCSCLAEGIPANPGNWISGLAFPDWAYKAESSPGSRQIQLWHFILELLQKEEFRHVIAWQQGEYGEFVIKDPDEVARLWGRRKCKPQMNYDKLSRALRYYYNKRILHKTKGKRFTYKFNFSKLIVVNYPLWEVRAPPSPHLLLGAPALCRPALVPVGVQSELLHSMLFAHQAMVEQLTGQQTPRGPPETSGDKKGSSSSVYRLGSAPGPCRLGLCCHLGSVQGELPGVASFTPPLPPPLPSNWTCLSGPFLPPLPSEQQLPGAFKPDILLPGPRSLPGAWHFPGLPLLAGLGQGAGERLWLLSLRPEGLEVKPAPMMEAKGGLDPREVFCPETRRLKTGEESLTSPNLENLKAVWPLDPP
Particulars: protein: recombinant; tags: N-terminal GST; dsDNA, one strand shown. Summed up:
as §1

The next assay concerns the target T8, ETS2 (Homo sapiens, UniProt P15036 1-469).
T8 sequence: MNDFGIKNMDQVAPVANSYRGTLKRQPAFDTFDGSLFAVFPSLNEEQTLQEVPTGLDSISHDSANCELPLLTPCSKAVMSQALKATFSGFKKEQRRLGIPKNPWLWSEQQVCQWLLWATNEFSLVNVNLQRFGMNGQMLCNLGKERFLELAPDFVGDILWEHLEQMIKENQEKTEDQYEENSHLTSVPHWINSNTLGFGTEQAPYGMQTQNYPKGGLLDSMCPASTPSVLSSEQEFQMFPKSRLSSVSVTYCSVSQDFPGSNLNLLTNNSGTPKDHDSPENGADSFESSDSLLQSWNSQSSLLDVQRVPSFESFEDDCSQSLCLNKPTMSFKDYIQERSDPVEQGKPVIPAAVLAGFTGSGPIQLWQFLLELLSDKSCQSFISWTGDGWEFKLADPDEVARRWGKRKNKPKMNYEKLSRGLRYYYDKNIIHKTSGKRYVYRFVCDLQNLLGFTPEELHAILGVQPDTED
Particulars: protein: recombinant; tags: N-terminal GST; dsDNA, one strand shown. Summed up: as §1

A further assay deals with T9, SPDEF (Homo sapiens, UniProt O95238 1-335).
T9 sequence: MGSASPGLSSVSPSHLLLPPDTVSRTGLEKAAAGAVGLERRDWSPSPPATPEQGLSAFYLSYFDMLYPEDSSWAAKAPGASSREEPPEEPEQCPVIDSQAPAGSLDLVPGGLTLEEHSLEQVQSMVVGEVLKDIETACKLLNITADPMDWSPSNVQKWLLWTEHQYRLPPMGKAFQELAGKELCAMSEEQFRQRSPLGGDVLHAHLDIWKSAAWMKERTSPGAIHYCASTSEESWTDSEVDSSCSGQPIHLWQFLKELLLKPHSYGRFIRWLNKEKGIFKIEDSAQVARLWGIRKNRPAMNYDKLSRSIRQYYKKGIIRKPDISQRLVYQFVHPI
The following applies: protein: recombinant; tags: N-terminal GST; dsDNA, one strand shown. Summed up: as §1

In another assay the target is T10, ETV7 (Homo sapiens, UniProt Q9Y603 1-341).
T10 sequence: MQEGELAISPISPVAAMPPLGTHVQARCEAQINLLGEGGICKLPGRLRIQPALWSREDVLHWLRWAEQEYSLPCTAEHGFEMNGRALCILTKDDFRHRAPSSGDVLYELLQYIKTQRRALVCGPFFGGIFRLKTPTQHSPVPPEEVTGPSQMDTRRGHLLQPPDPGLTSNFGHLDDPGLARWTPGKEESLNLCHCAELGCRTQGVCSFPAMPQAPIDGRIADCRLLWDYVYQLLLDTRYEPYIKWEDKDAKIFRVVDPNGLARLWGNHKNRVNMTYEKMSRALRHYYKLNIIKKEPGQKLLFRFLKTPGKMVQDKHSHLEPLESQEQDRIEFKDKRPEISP
Particulars: protein: recombinant; tags: N-terminal GST; dsDNA, one strand shown. Summed up: as §1

The target in another assay is T11, ELF5 (Homo sapiens, UniProt Q9UKW6-2 1-255).
T11 sequence: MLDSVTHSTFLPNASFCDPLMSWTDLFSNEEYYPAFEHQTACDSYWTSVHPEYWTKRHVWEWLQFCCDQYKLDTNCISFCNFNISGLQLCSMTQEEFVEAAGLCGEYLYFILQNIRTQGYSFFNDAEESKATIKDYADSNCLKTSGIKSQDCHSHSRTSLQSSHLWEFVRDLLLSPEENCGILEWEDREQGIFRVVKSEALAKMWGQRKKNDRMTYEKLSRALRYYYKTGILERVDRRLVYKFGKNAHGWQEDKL
Particulars: protein: recombinant; tags: N-terminal GST; dsDNA, one strand shown. In outline: as §1

For another assay, the target named is T12, ETV3 (Homo sapiens, UniProt P41162-2 1-143).
T12 sequence: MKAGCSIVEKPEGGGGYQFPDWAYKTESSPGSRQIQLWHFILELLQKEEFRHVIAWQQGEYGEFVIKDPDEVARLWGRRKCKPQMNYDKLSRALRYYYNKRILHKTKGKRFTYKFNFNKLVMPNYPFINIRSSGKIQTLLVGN
The following applies: protein: recombinant; tags: N-terminal GST; dsDNA, one strand shown. Summed up: as §1

For the next assay, the target named is ETV6 (Homo sapiens, UniProt P41212 1-452). The following applies: protein: recombinant; tags: N-terminal GST; dsDNA, one strand shown. In outline:
as §1

CRX, sequence (O43186 whole entry): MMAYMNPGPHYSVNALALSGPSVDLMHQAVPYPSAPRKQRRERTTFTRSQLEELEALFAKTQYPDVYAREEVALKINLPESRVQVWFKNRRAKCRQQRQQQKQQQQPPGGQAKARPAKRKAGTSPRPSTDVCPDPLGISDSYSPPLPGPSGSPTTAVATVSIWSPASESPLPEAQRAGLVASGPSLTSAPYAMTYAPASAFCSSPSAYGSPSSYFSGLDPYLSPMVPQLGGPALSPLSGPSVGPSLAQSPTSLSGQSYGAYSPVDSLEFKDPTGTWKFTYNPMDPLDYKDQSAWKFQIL
ETV6, sequence (P41212 whole entry): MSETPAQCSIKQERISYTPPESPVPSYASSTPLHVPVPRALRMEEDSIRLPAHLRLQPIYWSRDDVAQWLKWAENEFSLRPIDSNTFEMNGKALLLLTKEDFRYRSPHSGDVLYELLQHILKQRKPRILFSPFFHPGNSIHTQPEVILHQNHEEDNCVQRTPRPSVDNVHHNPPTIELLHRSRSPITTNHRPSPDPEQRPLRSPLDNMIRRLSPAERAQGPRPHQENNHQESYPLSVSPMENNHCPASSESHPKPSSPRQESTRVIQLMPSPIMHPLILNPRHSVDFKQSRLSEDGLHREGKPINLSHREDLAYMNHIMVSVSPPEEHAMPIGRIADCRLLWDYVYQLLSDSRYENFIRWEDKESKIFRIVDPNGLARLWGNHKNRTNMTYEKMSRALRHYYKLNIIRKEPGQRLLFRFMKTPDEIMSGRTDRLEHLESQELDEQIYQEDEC
ELF4, sequence (Q99607 whole entry): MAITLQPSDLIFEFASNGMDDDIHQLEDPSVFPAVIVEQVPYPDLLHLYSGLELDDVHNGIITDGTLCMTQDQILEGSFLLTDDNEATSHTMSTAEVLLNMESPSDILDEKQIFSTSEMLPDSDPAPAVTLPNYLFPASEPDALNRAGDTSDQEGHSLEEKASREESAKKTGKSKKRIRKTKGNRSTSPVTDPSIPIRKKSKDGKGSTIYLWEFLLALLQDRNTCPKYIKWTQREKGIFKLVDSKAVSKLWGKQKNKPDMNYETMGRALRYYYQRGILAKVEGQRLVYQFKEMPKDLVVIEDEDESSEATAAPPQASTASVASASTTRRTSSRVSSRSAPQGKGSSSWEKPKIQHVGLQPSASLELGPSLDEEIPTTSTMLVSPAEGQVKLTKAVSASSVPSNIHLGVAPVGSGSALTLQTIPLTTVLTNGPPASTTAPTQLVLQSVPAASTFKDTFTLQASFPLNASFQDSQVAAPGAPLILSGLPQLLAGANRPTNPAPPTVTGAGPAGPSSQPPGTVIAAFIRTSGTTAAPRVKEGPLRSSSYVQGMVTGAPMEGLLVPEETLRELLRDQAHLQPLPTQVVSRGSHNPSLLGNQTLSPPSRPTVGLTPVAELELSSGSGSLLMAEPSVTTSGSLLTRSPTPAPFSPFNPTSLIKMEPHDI
ETV5, sequence (P41161 whole entry): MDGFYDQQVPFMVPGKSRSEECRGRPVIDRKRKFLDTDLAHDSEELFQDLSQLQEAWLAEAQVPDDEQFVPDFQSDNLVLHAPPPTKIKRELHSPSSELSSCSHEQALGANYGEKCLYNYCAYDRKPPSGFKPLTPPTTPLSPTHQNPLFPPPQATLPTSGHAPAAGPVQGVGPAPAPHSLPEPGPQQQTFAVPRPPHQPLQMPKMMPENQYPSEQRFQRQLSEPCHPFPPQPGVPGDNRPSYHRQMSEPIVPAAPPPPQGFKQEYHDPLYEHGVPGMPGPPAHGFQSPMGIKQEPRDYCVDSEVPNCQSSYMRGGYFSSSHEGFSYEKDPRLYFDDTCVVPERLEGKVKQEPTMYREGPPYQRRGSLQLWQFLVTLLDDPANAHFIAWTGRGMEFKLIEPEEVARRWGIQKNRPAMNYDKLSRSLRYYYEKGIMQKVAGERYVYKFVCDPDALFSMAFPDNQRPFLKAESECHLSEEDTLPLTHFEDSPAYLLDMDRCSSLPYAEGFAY
ETV1, sequence (P50549 whole entry): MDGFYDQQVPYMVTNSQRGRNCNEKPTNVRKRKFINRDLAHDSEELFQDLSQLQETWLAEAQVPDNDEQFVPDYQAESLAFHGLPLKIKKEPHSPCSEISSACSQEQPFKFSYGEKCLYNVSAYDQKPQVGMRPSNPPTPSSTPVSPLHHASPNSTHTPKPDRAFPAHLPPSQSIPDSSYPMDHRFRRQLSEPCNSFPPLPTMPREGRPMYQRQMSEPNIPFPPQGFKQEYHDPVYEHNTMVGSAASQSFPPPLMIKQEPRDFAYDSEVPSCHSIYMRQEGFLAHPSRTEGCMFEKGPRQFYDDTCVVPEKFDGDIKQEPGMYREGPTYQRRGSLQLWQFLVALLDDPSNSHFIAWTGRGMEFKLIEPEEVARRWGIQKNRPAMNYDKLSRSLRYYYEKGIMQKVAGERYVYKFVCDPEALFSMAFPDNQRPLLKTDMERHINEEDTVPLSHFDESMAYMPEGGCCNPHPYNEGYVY
HSF1, sequence (Q00613 whole entry): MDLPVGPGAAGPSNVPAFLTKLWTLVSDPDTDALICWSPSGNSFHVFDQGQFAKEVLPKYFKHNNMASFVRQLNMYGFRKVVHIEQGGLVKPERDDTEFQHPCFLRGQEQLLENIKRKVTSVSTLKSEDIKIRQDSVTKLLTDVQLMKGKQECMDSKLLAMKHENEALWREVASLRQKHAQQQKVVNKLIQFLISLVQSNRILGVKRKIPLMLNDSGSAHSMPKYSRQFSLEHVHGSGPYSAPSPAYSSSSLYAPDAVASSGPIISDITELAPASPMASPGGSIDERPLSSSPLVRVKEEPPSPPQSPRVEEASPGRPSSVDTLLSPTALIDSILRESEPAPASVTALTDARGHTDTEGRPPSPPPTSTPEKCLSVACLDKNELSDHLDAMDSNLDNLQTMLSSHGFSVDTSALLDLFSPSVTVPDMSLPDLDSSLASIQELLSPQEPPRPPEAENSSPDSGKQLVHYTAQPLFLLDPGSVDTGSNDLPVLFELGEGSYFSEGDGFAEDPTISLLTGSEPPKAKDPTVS

With TGCTGG, the binding signal with FEV is 1.09 fold enrichment (6-mer frequency, TF over GST control); in the assay with ETV5, 1.04 fold enrichment (6-mer frequency, TF over GST control); with HSF1 it was 1.43 fold enrichment (6-mer frequency, TF over GST control); with SPIC, 1.06 fold enrichment (6-mer frequency, TF over GST control); in the assay with ELF4 it was 1.12 fold enrichment (6-mer frequency, TF over GST control); with ELK4, 1.27 fold enrichment (6-mer frequency, TF over GST control). The binding signal was 1.22 fold enrichment (6-mer frequency, TF over GST control) with ETV2; 1.02 fold enrichment (6-mer frequency, TF over GST control) in the assay with ELF3; 1.03 fold enrichment (6-mer frequency, TF over GST control) with CRX; 1.08 fold enrichment (6-mer frequency, TF over GST control) with ETV1; 1.2 fold enrichment (6-mer frequency, TF over GST control) in the assay with ERF; 1.22 fold enrichment (6-mer frequency, TF over GST control) with ETV3L. Further, the binding signal is 1.07 fold enrichment (6-mer frequency, TF over GST control) with ETS2; 1.15 fold enrichment (6-mer frequency, TF over GST control) with SPDEF; 1.13 fold enrichment (6-mer frequency, TF over GST control) in the assay with ETV7; 1.07 fold enrichment (6-mer frequency, TF over GST control) with ELF5; 1.11 fold enrichment (6-mer frequency, TF over GST control) with ETV3; 1.06 fold enrichment (6-mer frequency, TF over GST control) in the assay with ETV6.
